CHRM1 PAM: human M1 muscarinic receptor positive allosteric modulators, primary screen, CHO-K1 cells, Fluo-8 calcium fluorescence, 1536-well. Muscarinic acetylcholine receptor M1 (Homo sapiens), P11229. CHO-K1 hM1, ACh EC20; 0% = ACh EC20, 100% = maximal ACh. AID 588819, 2011. 360,000 compounds, 0.088% hits. activation, % at 3 µM; in the data active = activation above about 19%, passing the limit was not always enough
Target sequence (P11229 whole entry, looked up): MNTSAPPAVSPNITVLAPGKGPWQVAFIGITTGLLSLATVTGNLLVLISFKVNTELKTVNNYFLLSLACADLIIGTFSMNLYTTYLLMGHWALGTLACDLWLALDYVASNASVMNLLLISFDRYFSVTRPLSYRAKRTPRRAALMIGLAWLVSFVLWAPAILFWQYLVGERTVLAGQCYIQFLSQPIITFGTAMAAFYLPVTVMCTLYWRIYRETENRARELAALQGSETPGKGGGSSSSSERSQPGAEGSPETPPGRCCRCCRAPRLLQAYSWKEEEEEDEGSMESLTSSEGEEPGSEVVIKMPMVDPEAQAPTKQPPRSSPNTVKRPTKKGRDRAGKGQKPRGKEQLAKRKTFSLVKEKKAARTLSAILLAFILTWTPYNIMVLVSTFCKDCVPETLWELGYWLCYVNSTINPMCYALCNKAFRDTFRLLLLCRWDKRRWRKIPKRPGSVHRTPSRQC
M1 PAM parental: nonselective calcium activators in parental CHO-K1 cells, primary screen, counter-screen for M1 PAM project, cell-based, Fluo-8 calcium fluorescence, full deck, 1536-well. activation, % at 3 µM. 360,000 compounds, 0.02% hits. ATP EC20; 0% at ATP EC20, 100% at ATP max;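 active = activation above the run cutoff, the mean activation of all test compounds plus 3 SD, cut at about 40% in these data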;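 also: peak over basal fluorescence ratio in a 140 s read after ATP addition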
M1 ag: human M1 muscarinic receptor agonists, primary screen, Fluo-8 calcium fluorescence, CHO-K1 cells, HTS; 360,000 compounds, 0.33% hits; CHO-K1 hM1, agonist mode; 0% DMSO, 100% acetylcholine EC100; activation, % at 3 µM;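 active = activation above the run's mean compound activation plus 3 SD, cut at about 16% in these data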;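 also: peak over basal fluorescence ratio within a 140 s kinetic read after compound addition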
CHRM1 antagonist: human M1 muscarinic receptor antagonists, primary screen, CHO-K1 cells, Fluo-8 calcium fluorescence, 1536-well | Muscarinic acetylcholine receptor M1 (Homo sapiens), P11229 | CHO-K1 hM1, ACh EC80 antagonist | inhibition, % at 3 µM | 360,000 compounds, 1.3% hits;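 active = percent inhibition above its own plate's cutoff, namely the mean of that plate's compound wells plus 3 SD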;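 also: peak over basal fluorescence ratio during 140 s after agonist addition; 0% = ACh EC80 plus DMSO and 100% = DMSO alone without agonist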
CHO-K1 Ca antag: M1 antagonist counterscreen hit in parental CHO-K1 cells. ATP-induced calcium, Fluo-8 fluorescence. inhibition, % at 3 µM. 360,000 compounds, 0.6% hits. AID 602250;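 active = inhibition above a per-plate cutoff, the plate's mean sample inhibition plus 3 SD, cut at about 24% in these data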;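 also: 0% = DMSO plus EC80 ATP and 100% = DMSO alone without ATP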
CHO-K1 Ca ag: counter-screen for M1 agonists: effect in parental CHO-K1 cells; 360,000 compounds, 0.48% hits; Fluo-8 calcium fluorescence; scaled to maximal ATP response, vehicle zero; activation, % at 3 µM; AID 602248, 2012; in the data active = activation above about 15%;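 also: untransfected CHO-K1 host cells lacking M1 receptor as counterscreen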
* hit, by the source's call. This is a sample that favours compounds with a hit; in the whole collection about 2.4% have one here.

CCN(CC)S(=O)(=O)c1ccc(C(=O)OCn2nnc3ccccc3c2=O)cc1 was read as CHRM1 PAM -14.7, M1 PAM parental 2.1, M1 ag -1.6, CHRM1 antagonist active, CHO-K1 Ca antag 7.6 and CHO-K1 Ca ag 10.7.
Screening Fc1cccc(Cc2noc(CN3CCN(C4CCc5ccccc5C4)CC3)n2)c1 (stereo not drawn) returned CHRM1 PAM -25.8, M1 PAM parental 25.8, M1 ag -9.9, CHRM1 antagonist 72.0*, CHO-K1 Ca antag -12.6 and CHO-K1 Ca ag 3.6.
COc1ccc(-n2cc(CN(C)CCO)c(-c3cccc(F)c3)n2)cc1 was read as CHRM1 PAM -2.2, M1 PAM parental -1.8, M1 ag -8.8, CHRM1 antagonist 5.1, CHO-K1 Ca antag 10.1 and CHO-K1 Ca ag 18.4*.
Screening CCCn1c(C(C)NC(=O)c2ccccc2)n[nH]c1=S (stereo not drawn) returned CHRM1 PAM 5.5, M1 PAM parental 11.6, M1 ag -2.1, CHRM1 antagonist -10.6, CHO-K1 Ca antag -0.2 and CHO-K1 Ca ag 17.0*.
CC1(C)Oc2ccc3ccc(=O)oc3c2/C(=C/Nc2ccc(O)cc2)C1=O was read as CHRM1 PAM -9.0, M1 PAM parental 12.7, M1 ag -11.0, CHRM1 antagonist 8.8, CHO-K1 Ca antag -1.9 and CHO-K1 Ca ag 3.3.
For Cc1cccc(NC(=O)c2cc3ccccc3oc2=O)c1 the results were CHRM1 PAM 5.3, M1 PAM parental -19.6, M1 ag -0.3, CHRM1 antagonist -11.7, CHO-K1 Ca antag 7.9 and CHO-K1 Ca ag 0.0.
`CN1CCN(c2ccncc2S(=O)(=O)N2CCCCC2)CC1` gave CHRM1 PAM -11.8, M1 PAM parental 11.2, M1 ag -5.4, CHRM1 antagonist 26.6*, CHO-K1 Ca antag -6.2 and CHO-K1 Ca ag 1.5.
Screening C/C(=N\NC(=O)Cn1c(-c2ccccn2)nc2ccccc21)c1ccccc1 returned CHRM1 PAM -2.1, M1 PAM parental -14.0, M1 ag 2.3, CHRM1 antagonist 14.5, CHO-K1 Ca antag 25.7* and CHO-K1 Ca ag 1.3.
O=C(CSc1ccc2nnc(CCNC(=O)c3ccccc3)n2n1)Nc1ccc(F)cc1F was read as CHRM1 PAM 3.5, M1 PAM parental 14.8, M1 ag -3.3, CHRM1 antagonist -2.4, CHO-K1 Ca antag -11.7 and CHO-K1 Ca ag 1.9.
CC(Oc1ccc2c(-c3ccccc3)cc(=O)oc2c1)C(=O)NC(Cc1c[nH]c2ccc(O)cc12)C(=O)O (stereo not drawn) was read as CHRM1 PAM -9.8, M1 PAM parental -14.9, M1 ag -1.4, CHRM1 antagonist 8.6, CHO-K1 Ca antag 26.6* and CHO-K1 Ca ag 2.8.
Screening CCOC(=O)C1CCCN(C(=O)c2ccc(S(=O)(=O)N3CCCC3)cc2)C1 (stereo not drawn) returned CHRM1 PAM -16.1, M1 PAM parental -2.7, M1 ag -2.6, CHRM1 antagonist 38.8*, CHO-K1 Ca antag -1.9 and CHO-K1 Ca ag 0.5.
CC(C)CNC(=O)CSc1nc(-c2cccs2)cc(C(F)(F)F)n1 was read as CHRM1 PAM -4.1, M1 PAM parental -5.9, M1 ag -3.4, CHRM1 antagonist -15.0, CHO-K1 Ca antag 23.9* and CHO-K1 Ca ag -0.6.
`Cc1ccc(Cn2nc(C)c(NC(=O)CCCn3nc(C)c([N+](=O)[O-])c3C)c2C)cc1` gave CHRM1 PAM 3.7, M1 PAM parental -1.7, M1 ag -3.6, CHRM1 antagonist -0.2, CHO-K1 Ca antag -18.5 and CHO-K1 Ca ag 0.3.
For O=C(NCCc1ccccc1)c1ccc(NC(=O)c2cccnc2)cc1 the results were CHRM1 PAM 7.7, M1 PAM parental 12.1, M1 ag -4.0, CHRM1 antagonist -19.1, CHO-K1 Ca antag -2.9 and CHO-K1 Ca ag 3.2.
O=C1[C@H]2[C@@H](c3ccc(F)cc3)N3C(=O)N(c4cccc(Br)c4)C(=O)[C@@]3(Cc3ccc(Cl)cc3)[C@H]2C(=O)N1C1CCCCC1 was read as CHRM1 PAM 27.2*, M1 PAM parental 1.8, M1 ag 4.1, CHRM1 antagonist -17.1, CHO-K1 Ca antag -2.5 and CHO-K1 Ca ag -0.3.
`CCCCCC1CC(=O)NC1(C(=O)OCC)C(=O)OCC` (stereo not drawn) gave CHRM1 PAM -22.8, M1 PAM parental -7.5, M1 ag -1.0, CHRM1 antagonist 40.0*, CHO-K1 Ca antag 0.3 and CHO-K1 Ca ag 3.0.
`O=c1[nH]c(=S)[nH]c2nc(-c3cccs3)cc(C(F)(F)F)c12` gave CHRM1 PAM 1.3, M1 PAM parental 6.0, M1 ag -4.0, CHRM1 antagonist 0.4, CHO-K1 Ca antag -9.5 and CHO-K1 Ca ag 1.1.
OC[C@H]1O[C@@H](O[C@@H]2[C@@H](CO)O[C@@](O)(CO)[C@H]2O)[C@H](O)[C@@H](O)[C@H]1O was read as CHRM1 PAM -3.4, M1 PAM parental -13.6, M1 ag -0.6, CHRM1 antagonist -10.1, CHO-K1 Ca antag 26.9* and CHO-K1 Ca ag 0.2.
`Cc1ccc(NC(=O)C(c2ccccc2)c2ccccc2)c(O)c1` gave CHRM1 PAM 4.4, M1 PAM parental -9.7, M1 ag -6.7, CHRM1 antagonist -8.2, CHO-K1 Ca antag -4.1 and CHO-K1 Ca ag 1.9.
CNc1nc2c(c(=O)[nH]c(=O)n2C)n1CCCc1ccccc1 was read as CHRM1 PAM 9.8, M1 PAM parental 2.6, M1 ag -2.8, CHRM1 antagonist -14.1, CHO-K1 Ca antag -12.3 and CHO-K1 Ca ag 0.6.
For O=C(Nc1ccc(SC(F)F)cc1)c1ccc2nccnc2c1 the results were CHRM1 PAM -23.8, M1 PAM parental -10.9, M1 ag -2.9, CHRM1 antagonist 24.3, CHO-K1 Ca antag -1.2 and CHO-K1 Ca ag 16.7*.
CCO/C(C)=N/Oc1cc(OC)cc(OC)c1 was read as CHRM1 PAM 0.3, M1 PAM parental -7.7, M1 ag -7.9, CHRM1 antagonist -0.9, CHO-K1 Ca antag 21.7 and CHO-K1 Ca ag -0.6.
For CCOC(=O)c1c(C)[nH]c(C(=O)CN(C)CC(=O)Nc2ccccc2C(F)(F)F)c1C the results were CHRM1 PAM 8.3, M1 PAM parental 5.5, M1 ag -2.9, CHRM1 antagonist -10.7, CHO-K1 Ca antag -21.7 and CHO-K1 Ca ag 0.7.
CCCCCn1nc(C(=O)N(CC)c2c(N)n(CCCC)c(=O)[nH]c2=O)c2ccccc2c1=O was read as CHRM1 PAM 8.6, M1 PAM parental -9.9, M1 ag -1.4, CHRM1 antagonist -9.5, CHO-K1 Ca antag -3.1 and CHO-K1 Ca ag 3.4.
CCc1nn(CC(=O)NCCCN2CCc3ccccc3C2)c(=O)c2cc3sccc3n12 was read as CHRM1 PAM -33.0, M1 PAM parental 14.0, M1 ag -13.5, CHRM1 antagonist 43.7*, CHO-K1 Ca antag -10.3 and CHO-K1 Ca ag 0.3.

Assay outcomes as filed in PubChem.
